PubChem BioAssay (Tox21)
Results filed as inconclusive are left out. Calls of active or inactive are those of the source. Calls come from the whole dose curve; as a rule, active = well fitted cell-killing curve with a large enough effect in the repeat runs; inconclusive = weak or mixed curves, or effect the other way; inactive = flat fitted curve, though single readings scatter.

Assay: qHTS RealTime-Glo MT Cell Viability Assay in HEK293 cells - 16 hour (AID 1224872); note: top concentration of the series differs between compounds; nearly all actives have a fitted effect of over 50% in size
Conditions: RealTime-Glo luminescence; series mostly up to 76.8 µM
Text: National Center for Advancing Translational Sciences [NCATS]
NIH Chemical Genomics Center [NCGC]
U.S. Environmental Protection Agency [EPA]
National Institutes of Environmental Health Sciences [NIEHS]
National Toxicology Program [NTP]
U.S. Food and Drug Administration [FDA]
Measure of cell viability is critical in the cell-base assay. Analysis of cell viability is necessary for the characterization of cell responses to cytotoxic drugs and environmental stress. A RealTime-Glo MT Cell Viability Assay to monitor cell viability in real time of continues cell culture during 40 hours of compound treatment was used to screen Tox21 10K library compounds in Hek293 cells. The RealTime-Glo MT Cell Viability Assay is a nonlytic, homogeneous, bioluminescent method to measure cell viability in real time using a simple, plate-based method. The assay involves adding NanoLuc luciferase and a cell-permeant prosubstrate to cells in culture. Viable cells reduce the proprietary prosubstrate to generate a substrate for NanoLuc luciferase. This substrate diffuses from cells into the surrounding culture medium, where it is rapidly used by the NanoLuc Enzyme to produce a luminescent signal. The signal correlates with the number of viable cells, making the assay well suited for cytotoxicity studies.
Tox21 Assay Protocol Summary:
The mixture of Hek293 cell suspension and reagents were dispensed at 600cells/6 ul/well in 1536-well tissue culture treated black solid bottom plates using a Multidrop dispenser. After the assay plates were incubated at a 37 C/5% CO2 incubator for 5 hours, 23 nL of compounds dissolved in DMSO, positive and negative controls was transferred to the assay plate by a pintool work station. The plates were incubated at 37 C for 40 hours. The luminescence intensity were measured at 0h, 8h, 16h, 24h, 32h and 40h time points using ViewLux plate reader during compound treatment.

Row | Structure (SMILES) | outcome
1 | CCN(CC)c1ccccc1 | inactive
2 | COC(=O)c1ccccc1C(=O)OC | inactive
3 | COC(=O)NC(=S)Nc1ccccc1NC(=S)NC(=O)OC | inactive
4 | O=NN1CCCCCCC1 | inactive
5 | CCCN(CCC)c1c([N+](=O)[O-])cc(C(F)(F)F)cc1[N+](=O)[O-] | inactive
6 | CC(C)OC(=O)Nc1cccc(Cl)c1 | inactive
7 | Cc1ccccc1O | inactive
8 | O=S(=O)(c1ccc(O)cc1)c1ccc(O)cc1 | inactive
9 | CC1OC(C)OC(C)O1 (stereo not given) | inactive
10 | CCOP(=S)(OCC)SCCSCC | inactive
11 | Nc1ccc(Oc2ccc(N)cc2)cc1 | inactive
12 | CC(C)C#N | inactive
13 | O=S(=O)(c1ccc(Cl)cc1)c1cc(Cl)c(Cl)cc1Cl | inactive
14 | CN=C=S | inactive
15 | CCNc1nc(NC(C)(C)C)nc(SC)n1 | inactive
16 | CCCCN(CC)C(=O)SCCC | inactive
17 | ClCCBr | inactive
18 | ClCc1cccnc1 | inactive
19 | CN(C)N=O | inactive
20 | Cc1ccc([N+](=O)[O-])cc1C | inactive

Row | Structure (SMILES) | outcome
21 | CCCN(CCC)N=O | inactive
22 | NCC(O)c1ccc(O)cc1 (stereo not given) | inactive
23 | CCCCCOC(=O)c1ccccc1C(=O)OCCCCC | inactive
24 | CCOC(=O)c1ccccc1C(=O)OCC | inactive
25 | CCCCCCCCCl | inactive
26 | CCCCOC(=O)c1ccccc1C(=O)OCCCC | inactive
27 | CN(C)[C@@H]1C(=O)C(C(N)=O)=C(O)[C@@]2(O)C(=O)C3=C(O)c4c(O)cccc4[C@@](C)(O)[C@H]3C[C@@H]12 | inactive
28 | CC(C)NC(=O)N1CC(=O)N(c2cc(Cl)cc(Cl)c2)C1=O | inactive
29 | O=C(O)c1ccccn1 | inactive
30 | COC(=O)NS(=O)(=O)c1ccc(N)cc1 | inactive
31 | C1CN2CCN1CC2 | inactive
32 | [O-][Cl+2]([O-])O | inactive
33 | Oc1ccccc1Cl | inactive
34 | Cc1cccc([N+](=O)[O-])c1 | inactive
35 | Clc1cccc(Cl)c1Cl | inactive
36 | C[C@]12CC[C@H]3[C@@H](CC[C@@]45O[C@@H]4C(O)=C(C#N)C[C@]35C)[C@@H]1CC[C@@H]2O | inactive
37 | C=CC(N)=O | inactive
38 | CC(Oc1ccc(Cl)cc1Cl)C(=O)O (stereo not given) | inactive
39 | O=[N+]([O-])c1ccc([As](=O)(O)O)cc1 | inactive
40 | CCOP(OCC)OCC | inactive
